An excerpt weighted towards active compounds, which were near 8.9% of everything screened.
DRD3 antagonist – antagonists of human D3 dopamine receptor | D3R cells, DiscoveRx beta-arrestin luminescence, antagonist mode; stronger effect = lower value | 360,000 compounds, 2.5% hits | P35462 | max response, negative = inhibition, %; in the data active = max response below about -50%; inconclusive = no clear call, values can overlap the other calls; note: % is set by controls: 0 for no effect and ±100 for the full control effect
Target sequence (P35462 whole entry, looked up): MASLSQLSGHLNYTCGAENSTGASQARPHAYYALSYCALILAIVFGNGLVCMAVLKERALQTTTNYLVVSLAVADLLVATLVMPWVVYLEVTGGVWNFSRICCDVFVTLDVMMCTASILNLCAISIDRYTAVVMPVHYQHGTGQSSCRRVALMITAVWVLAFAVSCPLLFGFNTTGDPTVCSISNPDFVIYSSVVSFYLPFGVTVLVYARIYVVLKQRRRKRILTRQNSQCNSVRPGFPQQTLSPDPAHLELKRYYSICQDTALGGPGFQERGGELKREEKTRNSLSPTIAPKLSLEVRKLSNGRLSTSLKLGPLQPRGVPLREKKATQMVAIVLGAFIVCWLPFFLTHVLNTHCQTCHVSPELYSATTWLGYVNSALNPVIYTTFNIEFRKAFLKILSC
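Cells expressing the human receptor were seeded at 1500 cells/well, incubated overnight at 37 degrees C in 5% CO2, then exposed to library compounds with dopamine controls for 90 minutes at 37 degrees C before luminescent detection.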
SW480 rereplic – induces DNA re-replication in SW480 colon adenocarcinoma cells. SW480 DNA re-replication, Hoechst DNA content imaging, 48 h. Potency, µM (series often up to 46.1 µM), for the others: at the highest dose re-replication activation, usual class: activators. 340,000 compounds, 1.8% hits. AID 624297; note: potency is the fitted concentration of half-maximal effect; % of control where 0% means no effect; nearly all actives have a fitted effect of over 55% in size
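Hoechst fluorescence of nuclei (405 nm excitation, 500-530 nm emission) measured by plate-scanning imager after 48 hr compound exposure at 37 C; re-replication scored as increased number of nuclei with elevated intensity.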
KB-V1 MDR tox – KB-V1 MDR subline cytotoxicity; KB-V1 MDR cells viability, CellTiter-Glo, 72 h; Potency, µM (series often up to 46.1 µM), hits mostly cytotoxic; 400,000 compounds, 3.4% hits; AID 1347076; note: potency is the fitted concentration of half-maximal effect; % is set by controls: 0 for no effect and ±100 for the full control effect; nearly all actives have a fitted effect of over 60% in size
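Cytotoxicity via CellTiter-Glo luminescence after 72 h compound exposure at 37 degrees C. Cells: drug-selected KB-V1 line, DMEM phenol-red free plus 10% FBS. Compounds tested at multiple concentrations; normalized data fitted to concentration-effect curves.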
D3 ag – activates the human D3 dopamine receptor. 410,000 compounds, 0.58% hits. D3R DiscoveRx beta-arrestin cells, luminescence, 90 min. P35462. max activation, %; in the data active = max activation above about 30%; note: 0% is about no effect
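Agonist mode: compounds and dopamine controls were applied to plated cells for 90 min at 37 degrees C after an overnight attachment at 1500 cells/well. Luminescent read-out followed 30 - 60 minutes at room temperature with DiscoveRx detection reagent.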
KB-3-1 tox – kills parental KB-3-1 adenocarcinoma cells; AID 1347075; 400,000 compounds, 1.4% hits; Potency, µM (highest dose often 46.1 µM), usual class: cytotoxic; KB-3-1 viability, CellTiter-Glo ATP luminescence, 72 h; note: potency is the fitted concentration of half-maximal effect; % is set by controls: 0 for no effect and ±100 for the full control effect; nearly all actives have a fitted effect of over 60% in size
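Using CellTiter-Glo luminescence, growth of non-resistant KB-3-1 adenocarcinoma cells is assessed 72 h after pin-tool compound addition at 37 °C. Normalized responses across the concentration series yield fitted curves.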
MCF10A rerep – induces DNA re-replication in MCF 10a normal breast cells; MCF 10A DNA re-replication, Hoechst nuclear intensity, 48 h; Potency, µM (top dose mostly 46.1 µM), without a hit: at the highest dose activity, positive = re-replication, usual class: activators; 350,000 compounds, 2.9% hits; AID 624296; note: potency is the fitted concentration of half-maximal effect; % of control where 0% means no effect; nearly all actives have a fitted effect of over 50% in size
Active calls of the source: *; i = inactive; ? = inconclusive; . = no result shown; [ ] = remark or other dose. Unless noted, calls come from the whole dose curve; as a rule, active = well fitted curve in the direction sought with a large enough effect; inconclusive = small, poorly fitted or top-dose-only effect, or another doubt; inactive = no such curve, though single readings can be large; an effect the other way counts as inactive or inconclusive.

SMILES	DRD3 antagonist	SW480 rereplic	KB-V1 MDR tox	D3 ag	KB-3-1 tox	MCF10A rerep
CCOc1cc2[nH]c(=O)n(CCCCC(=O)N3CCN(c4ccccc4)CC3)c(=O)c2cc1OCC	.	.	i	6	i	.
COC(=O)NCC(c1ccco1)N1CCN(c2ccccc2)CC1 (stereo not drawn)	12	5%	i	-2	i	0%
COc1ccc(Br)cc1CNC(=O)c1ccc2c(c1)nc1n2CCCCC1	.	.	i	-6	i	.
CCNC(=O)NC(=O)C(C)OC(=O)c1oc2ccccc2c1CSC1CCCCC1 (stereo not drawn)	-10	-3%	13µM*	2	i	10%
CC(NC(=O)c1nn(C)c(=O)c2ccccc12)c1ccccc1 (stereo not drawn)	3	-7%	21µM*	3	i	-1%
CCOC(=O)c1cc2c(=Cc3ccc(N(C)C)cc3)c3ccccc3n2[n+]1C	-5	?	?	-10	2.1µM*	25%
COc1cc(-c2nc(-c3ccc(NC(=O)c4ccc5c(c4)OCO5)cc3)no2)cc(OC)c1OC	59	?	i	7	i	9.2µM*
O=C(Nc1cccc(S(=O)(=O)NC2=NCCC2)c1)c1cc(-c2ccco2)nc2ccccc12	8	-73%	i	8	i	0%
C=CCN(CC=C)C(=S)NC(=O)c1ccc([N+](=O)[O-])cc1	-9	3.7µM*	?	-5	?	?
O=C(NCc1ccncc1)C1CCCN(S(=O)(=O)c2cc(Cl)ccc2Cl)C1 (stereo not drawn)	5	-597%	?	0	?	16%
Cc1ccccc1C(=O)Nc1cc2c(cc1N1CCCCC1)n(C)c(=O)n2C	.	.	i	-2	i	.
COc1ccc(NS(=O)(=O)c2cc(NC(=O)[C@@H](NC(=O)c3ccccc3)C(C)C)ccc2C)cc1	-4	?	?	0	8.2µM*	18µM*
CCOC(=O)C1CCN(c2nc3c(S(=O)(=O)c4ccccc4)nnn3c3ccsc23)CC1	.	.	i	2	i	.
CCOC(=O)c1c(C)[nH]c(C(=O)N/N=C/c2cc([N+](=O)[O-])ccc2O)c1C	?	7%	?	-6	12µM*	-1%
O=C(NCCc1csc(-c2ccc(F)cc2)n1)c1cccs1	.	.	i	-2	i	.
COc1cccc2c1C(=O)c1c(O)c3c(c(O)c1C2=O)C[C@@](O)(C(=O)CO)C[C@@H]3O[C@H]1C[C@H](N)[C@H](O[C@@H]2CCCCO2)[C@H](C)O1	.	.	.	-17	.	.
CCOC(=O)C1CCCN(c2nc3ccccc3nc2C(C#N)C(=O)OCC)C1 (stereo not drawn)	-53*	-2%[9.22 µM]	?	-4	?	?
COc1cc(OC)cc(C(=O)Nc2ccccc2C(=O)NC2CC2)c1	23	?	6.5µM*	0	?	?
CC(C)(C)c1ccc(OCC(O)CN2CCCC2)cc1 (stereo not drawn)	1	-6%	i	-20	i	?
N#Cc1c2c(c(Nc3ccccc3)n3c1nc1ccccc13)CCC2	-1	3%[9.22 µM]	i	0	?	16µM*
Cc1ccc(-c2nn(CC(=O)NCc3cc(-c4nn(C)c(=O)c5ccccc45)ccc3C)c(=O)c3ccccc23)cc1	4	6.5µM*	7.3µM*	27	23µM*	9.2µM*
O=C(CN1C(=O)COc2ccc(S(=O)(=O)N3CCOCC3)cc21)NCc1ccc(F)cc1	.	.	.	7	.	.
CCOc1ccc(C(F)(F)F)cc1NC(=O)COc1ccc(C(F)(F)F)cc1[N+](=O)[O-]	0	-1%	i	1	i	5%
c1ccc(-c2nc3ccccn3c2NCc2ccc3c(c2)OCO3)cc1	21	0%	i	-4	i	23%
CCCN(c1c(C)n(C)n(-c2ccccc2)c1=O)S(=O)(=O)c1ccc(C)cc1	.	.	i	-5	i	.
SMILES	DRD3 antagonist	SW480 rereplic	KB-V1 MDR tox	D3 ag	KB-3-1 tox	MCF10A rerep
Cc1ccc2oc(=O)c3cnn(CC(=O)Nc4cccc(C(F)(F)F)c4)c3c2c1	.	.	i	2	i	.
CC(NC(=O)CN1C(=O)NC2(CCCCC2)C1=O)c1ccc(S(N)(=O)=O)cc1 (stereo not drawn)	7	6.5µM*	i	-9	i	?
CC(C)N1C(=O)S/C(=C/c2ccc(Sc3nc4ccccc4[nH]3)o2)C1=O	7	?	23µM*	8	?	?
Cc1ccc(C(=O)CSc2nc(N)cc(=O)[nH]2)cc1C	33	-4%	i	0	i	-8%
Cc1ccc(NC(=O)CSc2nnc(-c3nnn(-c4ccc(F)cc4)c3C)o2)cc1Br	.	.	i	-3	i	.
COc1cccc(CNC(=O)C2CCCN(c3nn4cc(-c5ccc(C)cc5)nc4s3)C2)c1 (stereo not drawn)	.	.	i	6	i	.
COc1ccc(NC(=O)CNS(=O)(=O)c2ccccc2)cc1Cl	10	?	?	-9	i	8.2µM*
Cc1ccc(NC(=O)Cn2ccn(Cc3ccc(Cl)cc3)c(=O)c2=O)cc1C	.	.	.	3	.	.
Cc1ccc(CN2CCN(C3CCN(C(=O)OC(C)(C)C)CC3)C(=O)C2=O)cc1	.	.	i	-5	i	.
Cc1ccc(C)c(NC(=O)Cn2c(=O)nc(-c3ccccc3)c3ccccc32)c1	.	.	.	3	.	.
COc1ccc(OC)c(-n2c(-c3cc(-c4ccc(F)cc4)n[nH]3)n[nH]c2=S)c1	-81*	4%	i	-3	i	-2%
CC(C)Cn1cnc2c(SCc3ccccc3)nc(N)nc21	7	-1%	i	0	i	13%
CN(C)CCn1c2c(c(SCC(=O)Nc3ccc(F)cc3F)nc1=O)CCC2	.	.	.	-18	.	.
CCCCCC(=O)Nc1ccc(NC(=O)c2cc3ccccc3o2)c(OC)c1	.	.	i	-11	i	.
COc1ccc(C)cc1S(=O)(=O)n1cnc2ccccc21	9	?	?	-5	5.2µM*	?
CCc1ccc(NC(=O)c2ccc(NS(=O)(=O)c3c(C)noc3C)cc2)cc1	.	.	i	-15	i	.
COC(=O)c1ccc(-n2c(/C=C/c3cc(OC)c(OC)c(OC)c3)nc3cc(Cl)ccc3c2=O)cc1	.	.	?	-5	i	.
NC1=NC(=O)C(CC(=O)NCc2ccccc2)S1 (stereo not drawn)	-65*	-3%	i	3	i	2%
O=C(Nc1nc2cc3c(cc2s1)OCCO3)c1ccco1	5	?	12µM*	-1	?	?
COC(=O)Cc1ccc(OC2(C)CCN(Cc3ccccc3OC(F)F)C2)cc1 (stereo not drawn)	-59*	.	i	-8	i	.
N#CC1(NC(=O)CSc2nc3ccccc3s2)CCCCC1	5	-2%	16µM*	2	i	22%
